Results on 2 compounds are retold here after PubChem BioAssay AID489037 (National Center for Advancing Translational Sciences (NCATS), 2010).

The structures appear in SMILES notation. Inconclusive results are not listed. The source made the active and inactive calls. Calls come from the whole dose curve; as a rule, active = well fitted inhibition curve with a large enough effect; inconclusive = small, poorly fitted or top-dose-only effect, or effect the other way; inactive = no such curve, though single readings can be large or run the other way.

This experiment addresses Nuclear receptor ROR-gamma (Mus musculus) (UniProt P51450). The experiment in a line: Secondary confirmation assay for inhibitors of ROR gamma transcriptional activity. The settings on record: Drosophila S2 Gal4-RORgamma UAS-luciferase reporter, 20 h. An excerpt:
NIH Molecular Libraries Probe Production Network [MLPCN] NIH Chemical Genomics Center [NCGC] MLPCN Grant: R03 DA026211-01 Assay Provider: Dan Littman, New York University Keywords: NIH Roadmap, MLPCN, MLI, MLSMR, qHTS, NCGC, qHTS, nuclear hormone receptor, retinoic acid-related orphan receptor, ROR gamma Assay Overview: The retinoic acid-related orphan receptor (ROR) gamma is a transcription factor that has a central role in the differentiation of Th17 cells, a subset of T helper cells that secrete the inflammatory cytokines IL-17, IL-17F, and IL-22. Th17 cells have been implicated in graft versus host disease, autoimmune disease and asthma. ROR gamma is induced in naive T helper cells in the presence of TGF-beta combined with IL-6, IL-21, or IL-23, and thereafter directs the expression of the Th17 lineage cytokines. To study the mechanism of action of ROR gamma, an insect cell-based assay was screened. […] Small molecule inhibitors of ROR gamma activity are detected by a decrease in luciferase reporter activity.
Assay Protocol Summary: For screening, 600 cells in 4 uL/well were dispensed into white solid 1536-well plates (Grenier) using a solenoid-based dispenser. […] After addition of 1.5 uL Photinus luciferase detection reagent, the plates were incubated 10 min at ambient temperature and then read by an ViewLux (Perkin Elmer) to detect luminescence. […]

Chain of Nuclear receptor ROR-gamma (Mus musculus) (P51450 whole entry, looked up, the tested form may be a part): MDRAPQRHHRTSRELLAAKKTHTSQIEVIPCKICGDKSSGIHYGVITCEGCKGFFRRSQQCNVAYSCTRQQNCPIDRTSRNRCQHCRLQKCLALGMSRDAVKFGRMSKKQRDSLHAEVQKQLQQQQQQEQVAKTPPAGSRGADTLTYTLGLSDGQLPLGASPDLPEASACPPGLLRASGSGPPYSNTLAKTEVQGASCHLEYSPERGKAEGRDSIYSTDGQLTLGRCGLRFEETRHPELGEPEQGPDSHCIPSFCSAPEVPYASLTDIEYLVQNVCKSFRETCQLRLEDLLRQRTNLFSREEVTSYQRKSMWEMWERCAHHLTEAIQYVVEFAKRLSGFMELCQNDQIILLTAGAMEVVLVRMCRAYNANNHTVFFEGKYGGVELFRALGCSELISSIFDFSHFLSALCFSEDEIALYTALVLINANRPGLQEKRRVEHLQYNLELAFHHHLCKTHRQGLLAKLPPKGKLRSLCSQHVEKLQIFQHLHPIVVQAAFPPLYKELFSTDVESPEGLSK

Consider `CC1OC(O[C@@H]2C(O)CC(O[C@@H]3C(O)C[C@@H](OC4CC[C@@]5(C)C6CC[C@]7(C)C(C8=CC(=O)OC8)C(O)C[C@@]7(O)[C@H]6CC[C@@H]5C4)OC3C)OC2C)CC(O)C1O` (some centres not stated), for which the Potency is 4070 nM (active).

Consider `CO[C@H]1[C@@H](O)CC(OC2[C@@H](O)CC(OC3[C@@H](O)C[C@H](OC4CC[C@@]5(C)C(CCC6C5CC(O)[C@]5(C)[C@H](C7=CC(=O)OC7)CCC65O)C4)O[C@@H]3C)O[C@@H]2C)O[C@@H]1C` (some centres not stated), for which the Potency is 1820 nM (active).
